In the library only some 1.9% were active in any assay of this set; here they are far more common.
eIF4H inh: inhibitors of RNA binding by human eIF4H | Q15056 | eIF4H fluorescence polarization binding assay | inhibition, % at 35 µM | 290,000 tested, 0.94% active | AID 2012;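 note: calls also rest on retests at 20 µM and on dose response follow-up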
14-3-3 Bad PPI: disrupts binding of bovine 14-3-3 zeta to phospho-Bad peptide | P63103 | TR-FRET 14-3-3zeta/Dy647-pBad peptide displacement, 1 h | inhibition, % at 21.7 µM | 220,000 tested, 0.71% active | AID 781;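 active = inhibition above about 70%, limit read from the data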;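 note: 0% = full 14-3-3 plus peptide FRET controls and 100% = background without 14-3-3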
eIF4E 4G PPI: inhibitors of eIF4E and eIF4G interaction in translation initiation; P63073+Q04637; TR-FRET eIF4E-eIF4GI(517-606) binding, 2 h; inhibition, % at 21.7 µM; 220,000 tested, 0.37% active;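 active = inhibition above about 30%, limit read from the data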;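 note: 0% = full FRET control wells and 100% = background wells lacking eIF4GI fragment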
Target sequence (P63073 whole entry, looked up, the tested form may be a part): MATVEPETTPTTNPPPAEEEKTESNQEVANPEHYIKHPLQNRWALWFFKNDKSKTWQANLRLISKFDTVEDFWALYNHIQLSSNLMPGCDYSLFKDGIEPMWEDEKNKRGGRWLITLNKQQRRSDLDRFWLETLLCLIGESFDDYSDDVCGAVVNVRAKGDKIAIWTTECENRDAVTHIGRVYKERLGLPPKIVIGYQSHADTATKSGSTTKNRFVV
Target sequence (Q04637 whole entry, looked up, the tested form may be a part): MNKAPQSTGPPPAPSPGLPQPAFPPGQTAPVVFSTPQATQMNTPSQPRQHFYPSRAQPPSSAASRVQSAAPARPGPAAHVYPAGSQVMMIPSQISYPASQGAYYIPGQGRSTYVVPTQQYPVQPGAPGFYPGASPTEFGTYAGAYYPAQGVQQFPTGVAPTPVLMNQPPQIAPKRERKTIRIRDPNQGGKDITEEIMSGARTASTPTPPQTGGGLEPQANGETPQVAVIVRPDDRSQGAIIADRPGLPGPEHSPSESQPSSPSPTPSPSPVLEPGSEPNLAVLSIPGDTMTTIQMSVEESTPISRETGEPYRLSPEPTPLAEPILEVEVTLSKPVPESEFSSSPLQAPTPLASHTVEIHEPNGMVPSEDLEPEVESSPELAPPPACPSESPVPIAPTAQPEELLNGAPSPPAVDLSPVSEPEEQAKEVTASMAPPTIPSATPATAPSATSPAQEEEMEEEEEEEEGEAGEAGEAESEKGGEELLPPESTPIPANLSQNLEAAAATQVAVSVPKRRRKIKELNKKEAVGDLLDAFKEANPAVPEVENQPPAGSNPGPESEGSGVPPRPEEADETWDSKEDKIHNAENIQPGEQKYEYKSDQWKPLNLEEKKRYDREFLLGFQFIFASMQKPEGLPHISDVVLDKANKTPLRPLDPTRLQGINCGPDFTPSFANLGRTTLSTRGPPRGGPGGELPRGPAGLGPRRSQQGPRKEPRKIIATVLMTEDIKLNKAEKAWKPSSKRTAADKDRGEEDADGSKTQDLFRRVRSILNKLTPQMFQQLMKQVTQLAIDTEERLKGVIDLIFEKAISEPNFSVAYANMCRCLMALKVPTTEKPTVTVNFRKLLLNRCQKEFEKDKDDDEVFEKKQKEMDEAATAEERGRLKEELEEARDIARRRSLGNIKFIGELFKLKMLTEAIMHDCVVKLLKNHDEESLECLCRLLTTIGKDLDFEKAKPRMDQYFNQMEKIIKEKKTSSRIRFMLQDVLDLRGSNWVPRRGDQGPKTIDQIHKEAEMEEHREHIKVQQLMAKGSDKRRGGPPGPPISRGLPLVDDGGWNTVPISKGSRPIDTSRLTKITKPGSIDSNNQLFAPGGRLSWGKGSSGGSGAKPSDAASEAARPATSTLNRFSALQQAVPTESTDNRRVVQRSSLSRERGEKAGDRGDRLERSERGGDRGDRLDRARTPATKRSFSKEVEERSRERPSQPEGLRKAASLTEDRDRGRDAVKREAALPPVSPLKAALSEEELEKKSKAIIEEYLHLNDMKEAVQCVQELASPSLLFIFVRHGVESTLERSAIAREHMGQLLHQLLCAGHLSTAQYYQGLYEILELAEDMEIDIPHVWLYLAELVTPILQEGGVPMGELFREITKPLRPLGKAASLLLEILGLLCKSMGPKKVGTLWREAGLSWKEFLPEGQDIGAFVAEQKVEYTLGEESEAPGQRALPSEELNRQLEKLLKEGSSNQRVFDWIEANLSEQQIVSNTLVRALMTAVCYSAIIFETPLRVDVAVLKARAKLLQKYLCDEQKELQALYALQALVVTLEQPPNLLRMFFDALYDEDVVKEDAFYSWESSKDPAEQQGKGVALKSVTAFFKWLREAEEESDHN
PABP polyA inh: blocks human PABP binding to poly(A) RNA; fluorescence polarization; 290,000 tested, 1% active; P11940; calls only at 35 µM;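 note: calls also rest on retests at 20 µM and on dose response follow-up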
MLLE-PAM2 inh: blocks PAM2 peptide binding to the PABP1 MLLE domain; GST-MLLE / FITC-PAM2 fluorescence polarization; inhibition, % at 20 µM; 360,000 tested, 0.36% active; in the data active = inhibition above about 35%, passing the limit was not always enough;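 note: plate controls were DMSO wells with GST-MLLE for no effect and wells lacking GST-MLLE protein for full effect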
* hit, by the source's call; i = inactive; ? = inconclusive; nt = no result given; + = active, no number; [ ] = remark or other dose. Unless noted, the rule behind the calls is not given here.

SMILES	eIF4H inh	14-3-3 Bad PPI	eIF4E 4G PPI	PABP polyA inh	MLLE-PAM2 inh
COc1ccc(CNCc2ccc(C(F)(F)F)cc2)cc1OC	8	nt	nt	i	-3
O=C(NC(Cc1ccccc1)C(=O)N1CCCCC1)c1ccccc1 (centres undefined)	nt	nt	nt	nt	-1
COc1ccc(-c2cc3ccccc3n2CC(O)CN2CCC(C)CC2)cc1 (centres undefined)	?	28	3	i	2
CC1CCN(c2c(NCC3CCC(C(=O)NC4CCCCCC4)CC3)c(=O)c2=O)CC1 (centres undefined)	24	86*	-2	i	-2
Cc1sc(NC(=O)CCCC(=O)O)c(C(N)=O)c1-c1ccccc1	73	-7	-1	i	35*
Cc1nc(NC(=O)C2CCCC2)sc1Cc1ccc2c(c1)OCO2	-5	-11	9	i	-2
CCCN1CCN(S(=O)(=O)c2ccc(-c3cc(C)no3)s2)CC1	8	nt	nt	i	-5
C=CCN1C(=O)/C(=C2/C(=O)N(CC(=O)O)c3ccccc32)S/C1=N/c1nccs1	105*	20	16	+	nt
Cn1c(SCC(=O)c2ccc(O)c(O)c2)nnc1-c1ccccc1	3	nt	nt	i	9
Oc1ccc2ccccc2c1C=Nc1ccc(Cl)cn1	85*	4	-4	+	-10
C(#CCN1CCOCC1)COC(c1ccccc1)c1ccccc1	4	72*	4	i	1
CCCN(C1CCS(=O)(=O)C1)S(=O)(=O)c1ccc(F)cc1 (centres undefined)	nt	nt	nt	nt	10
O=C(NCC(c1ccco1)N1CCCC1)c1sc2ccccc2c1Cl (centres undefined)	85*	nt	nt	+	-6
O=c1nc(Nc2cccc(Cl)c2)oc2cc(Cl)oc(=O)c12	58	2	0	+	-17
COc1ccc(C(=O)CCN2CCCC(C)C2)cc1 (centres undefined)	-16	nt	nt	i	41*
O=c1[nH]c(/C=C/c2cccc3ccccc23)nc2ccccc12	-1	58	24	i	-49
O=C(NCCc1c[nH]c2ccccc12)C(=O)NCC1OCCCN1S(=O)(=O)c1cc(F)ccc1F (centres undefined)	-11	-11	2	i	-4
CCC(=O)NCC(c1cccs1)N1CCOCC1 (centres undefined)	6	85*	5	i	-4
O=C(Nc1ccc(Cl)cc1)C(Cl)C(=O)c1ccccc1 (centres undefined)	-17	nt	nt	i	32
O=C1CCC(C(=O)N2CCC(CO)CC2)CN1Cc1ccc(Cl)cc1 (centres undefined)	-7	nt	nt	i	-6
Cc1cc(/C=N/Nc2ccc([N+](=O)[O-])cn2)c(C)n1-c1ccc(C(=O)O)cc1	76	66	34*	i	-104
OCC1OC(c2ccccc2)OC2COC(c3ccccc3)OC12 (centres undefined)	nt	nt	nt	nt	-5
COc1ccc(NC(=O)C(Sc2nnc3ccccn23)c2ccccc2)cc1Cl (centres undefined)	3	-1	0	i	-8
Cc1ccc(N(CCC#N)C(=O)COC(=O)c2ccccn2)cc1	-7	nt	nt	i	0
CN1C(=S)N(c2cccnc2)C(=O)/C1=C\c1ccc(N(C)C)cc1	14	79*	17	i	-158
SMILES	eIF4H inh	14-3-3 Bad PPI	eIF4E 4G PPI	PABP polyA inh	MLLE-PAM2 inh
CCOC(=O)c1cc2c(=O)n3ccccc3nc2n(Cc2ccco2)c1=NC(=O)c1ccccc1OCC	90*	25	3	i	-1
N=C1/C(=C\c2ccc(-c3cccc(C(=O)O)c3)o2)C(=O)N=C2SC=C(c3ccccc3)N12	58*	94*	65*	+	-79
O=C(NCCCn1ccnc1)c1ccc(COc2ccccc2)o1	nt	nt	nt	nt	1
O=C(O)c1ccc(O)c(N2C(=O)Nc3ccccc3N2O)c1	53*	-18	2	+	-10
N#Cc1cc(-c2ccccc2)nn1-c1ccccc1	-2	80*[fluorescence artefact?]	66*[fluorescence artefact?]	i	22
COc1ccc(NC(=O)/C(C#N)=C/c2ccc(-c3ccccc3C(=O)O)o2)cc1	6	nt	nt	i	4
COCC(=O)NCc1ccc2c(c1)cc(C)n2C	28	1	-3	i	34
COC(=O)[C@@H](NC(=O)Nc1ccc(S(N)(=O)=O)cc1)C(C)C	2	-2	5	i	8
Nc1nc(Sc2c([N+](=O)[O-])cc(C(F)(F)F)cc2[N+](=O)[O-])n[nH]1	7	-8	-2	i	39*
Cc1nc(C(C)(C)O)n(-c2ccccc2)n1	0	-12	92*[fluorescence artefact?]	i	5
Cn1c(N)c(C(=O)NCc2ccccc2)sc1=S	?	3	1	?	14
Cc1c(C(=O)N2CCCCC2)oc2ccc(Br)cc12	nt	nt	nt	nt	-4
O=C(O)c1cc2cc(Cl)cc(Cl)c2oc1=O	-4	83*	7	i	-4
C=CCc1ccc(OCC(O)COc2ccc(CC=C)cc2OC)c(OC)c1	?	3	-1	+	-12
Cc1cc(S(=O)(=O)NCCCN2CCOCC2)c(Cl)cc1Cl	0	nt	nt	i	-2
S=c1nc[nH]c2c1ncn2C1CCCO1 (centres undefined)	2	-5	-1	i	40*
CNC(=S)NCCc1ccc(OC)cc1	2	0	0	+	-70
CCc1ccc2[nH]c3nc(SCc4nnc(-c5ccccc5)o4)nnc3c2c1	-11	12	-15	i	-1
COc1ccc(S(=O)(=O)N2CCN(C(=O)c3ccc4ccccc4n3)CC2)cc1	nt	nt	nt	nt	-45
COc1ccc(Cl)cc1NCC(=O)Nc1ccc(OC)c(S(=O)(=O)N2CCCCC2)c1	nt	nt	nt	nt	-5
O=C(O)c1ccc(CNC(=O)C23CC4CC(CC(C4)C2)C3)cc1	-4	nt	nt	i	-8
O=C(c1ccco1)N1N=C(c2ccc(Br)cc2)CC1c1ccco1 (centres undefined)	nt	nt	nt	nt	11
O=C(Cc1cccc(C(F)(F)F)c1)NCC(c1ccco1)N1CCCCC1 (centres undefined)	-2	89*	-4	i	-22
Cc1nn(-c2ccccc2)c(Oc2ccccc2)c1C=O	+	3	4	+	-14
Cc1ccc(CNC(=O)CN(C)S(=O)(=O)c2cccs2)cc1	-1	86*	0	?	-3
CCOC(=O)C1(CC2CC2)CCN(Cc2ccc(OC)cc2F)CC1	89*	-3	-5	i	-7
COc1cc(OC)c(NC(=O)c2sc3ncn(CC(=O)N4CCOCC4)c(=O)c3c2C)cc1Cl	-2	nt	nt	i	-6
COc1ccc(N=C2NC(=O)/C(=C/c3ccco3)S2)cc1	66*	-10	0	i	-22
COc1ccc(NC(=S)NCc2ccc(S(N)(=O)=O)cc2)c(OC)c1	+	-10	-3	i	-4
CCc1ccc(NC(=O)C2CCCN(S(=O)(=O)c3cccnc3)C2)cc1 (centres undefined)	-5	nt	nt	i	-8
